Test results reported in the supplement of paper PMC10849652.
The full data set covers some 7,900 targets. This sample favours those with a hit. About 0.6% of all pairs of compound and target were hits.

Each target was assayed with NC(=O)Nc1cc(-c2cccc(F)c2)sc1C(=O)N[C@H]1CCCNC1 (assay: log2 fold change, soluble protein after heating vs DMSO (PISA); higher = thermal stabilisation; K562 cells, 10 uM, 30 min; active = over 0.2 and 3.5 SD of the protein, either way, in both replicates (recomputed)).
In short: (§1)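 Soluble protein was defined as the supernatant after 21,000xg for 90 min. It came from K562 cells at 2×10^6 cells/mL given 10 μM compound for 30 min, heated in aliquots for 3 min across 48°C-58°C, pooled, and extracted in PBS with 0.5% NP-40 at 4°C, and was quantified by TMTpro 16plex LC-MS/MS with equalised channel sums. Thermal stability against control samples, from duplicates, is reported as log2 fold change.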

UniProt Q9Y6B2, sequence (Q9Y6B2 whole entry, looked up): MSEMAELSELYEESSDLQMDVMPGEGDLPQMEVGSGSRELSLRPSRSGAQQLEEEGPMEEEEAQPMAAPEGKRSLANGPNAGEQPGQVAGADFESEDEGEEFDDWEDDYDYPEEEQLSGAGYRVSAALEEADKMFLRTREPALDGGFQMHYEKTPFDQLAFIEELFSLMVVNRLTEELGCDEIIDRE
UniProt Q92556, sequence (Q92556 whole entry, looked up): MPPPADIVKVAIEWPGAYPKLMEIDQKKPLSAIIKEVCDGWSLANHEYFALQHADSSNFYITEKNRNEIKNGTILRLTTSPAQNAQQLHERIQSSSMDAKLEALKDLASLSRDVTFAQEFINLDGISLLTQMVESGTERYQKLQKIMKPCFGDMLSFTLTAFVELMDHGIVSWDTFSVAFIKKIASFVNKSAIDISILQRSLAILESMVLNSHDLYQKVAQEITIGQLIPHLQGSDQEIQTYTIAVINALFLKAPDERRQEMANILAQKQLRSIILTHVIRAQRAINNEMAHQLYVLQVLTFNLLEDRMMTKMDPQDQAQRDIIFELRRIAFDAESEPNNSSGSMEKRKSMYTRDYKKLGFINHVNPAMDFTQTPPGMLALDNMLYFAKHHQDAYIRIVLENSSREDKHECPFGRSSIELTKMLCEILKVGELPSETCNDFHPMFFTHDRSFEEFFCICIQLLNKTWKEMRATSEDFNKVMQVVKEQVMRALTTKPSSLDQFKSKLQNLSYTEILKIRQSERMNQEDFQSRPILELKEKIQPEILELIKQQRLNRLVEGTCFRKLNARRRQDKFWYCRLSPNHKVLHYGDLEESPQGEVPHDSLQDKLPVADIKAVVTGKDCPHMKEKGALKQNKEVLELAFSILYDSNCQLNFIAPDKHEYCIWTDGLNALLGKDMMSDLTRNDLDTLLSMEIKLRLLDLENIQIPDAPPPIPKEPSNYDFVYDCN
UniProt Q07973, sequence (Q07973 whole entry, looked up): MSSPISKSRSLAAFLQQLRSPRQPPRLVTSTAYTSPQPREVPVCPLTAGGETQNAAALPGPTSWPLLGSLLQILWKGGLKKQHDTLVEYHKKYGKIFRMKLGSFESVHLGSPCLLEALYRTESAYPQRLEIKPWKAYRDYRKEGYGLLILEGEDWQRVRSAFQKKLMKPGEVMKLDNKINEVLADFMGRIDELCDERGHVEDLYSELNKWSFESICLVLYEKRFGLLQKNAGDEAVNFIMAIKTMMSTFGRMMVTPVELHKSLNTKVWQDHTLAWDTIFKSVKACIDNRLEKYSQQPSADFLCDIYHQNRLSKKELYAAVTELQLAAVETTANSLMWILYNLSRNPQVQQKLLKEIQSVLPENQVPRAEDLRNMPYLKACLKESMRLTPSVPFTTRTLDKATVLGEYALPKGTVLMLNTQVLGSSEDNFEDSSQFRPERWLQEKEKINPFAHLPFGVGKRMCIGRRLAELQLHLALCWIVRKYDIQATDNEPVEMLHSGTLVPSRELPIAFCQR
UniProt Q9NQZ7, sequence (Q9NQZ7 whole entry, looked up): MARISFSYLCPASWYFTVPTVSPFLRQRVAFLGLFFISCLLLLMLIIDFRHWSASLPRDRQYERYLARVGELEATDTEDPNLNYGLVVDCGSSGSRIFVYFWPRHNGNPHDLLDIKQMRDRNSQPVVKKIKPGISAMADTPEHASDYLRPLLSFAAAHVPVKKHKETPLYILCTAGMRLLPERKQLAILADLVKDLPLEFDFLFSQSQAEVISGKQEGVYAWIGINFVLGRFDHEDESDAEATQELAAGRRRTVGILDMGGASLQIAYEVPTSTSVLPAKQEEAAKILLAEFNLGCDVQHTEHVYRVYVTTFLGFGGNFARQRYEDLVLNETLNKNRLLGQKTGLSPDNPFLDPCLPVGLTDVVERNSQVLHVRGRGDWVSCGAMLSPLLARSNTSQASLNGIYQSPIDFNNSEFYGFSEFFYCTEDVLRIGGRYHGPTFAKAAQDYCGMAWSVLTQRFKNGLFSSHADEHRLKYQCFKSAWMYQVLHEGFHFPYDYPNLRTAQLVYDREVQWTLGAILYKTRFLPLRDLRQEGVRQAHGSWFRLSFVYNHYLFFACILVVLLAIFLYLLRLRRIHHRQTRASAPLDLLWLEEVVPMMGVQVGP
UniProt P54760, sequence (P54760 whole entry, looked up): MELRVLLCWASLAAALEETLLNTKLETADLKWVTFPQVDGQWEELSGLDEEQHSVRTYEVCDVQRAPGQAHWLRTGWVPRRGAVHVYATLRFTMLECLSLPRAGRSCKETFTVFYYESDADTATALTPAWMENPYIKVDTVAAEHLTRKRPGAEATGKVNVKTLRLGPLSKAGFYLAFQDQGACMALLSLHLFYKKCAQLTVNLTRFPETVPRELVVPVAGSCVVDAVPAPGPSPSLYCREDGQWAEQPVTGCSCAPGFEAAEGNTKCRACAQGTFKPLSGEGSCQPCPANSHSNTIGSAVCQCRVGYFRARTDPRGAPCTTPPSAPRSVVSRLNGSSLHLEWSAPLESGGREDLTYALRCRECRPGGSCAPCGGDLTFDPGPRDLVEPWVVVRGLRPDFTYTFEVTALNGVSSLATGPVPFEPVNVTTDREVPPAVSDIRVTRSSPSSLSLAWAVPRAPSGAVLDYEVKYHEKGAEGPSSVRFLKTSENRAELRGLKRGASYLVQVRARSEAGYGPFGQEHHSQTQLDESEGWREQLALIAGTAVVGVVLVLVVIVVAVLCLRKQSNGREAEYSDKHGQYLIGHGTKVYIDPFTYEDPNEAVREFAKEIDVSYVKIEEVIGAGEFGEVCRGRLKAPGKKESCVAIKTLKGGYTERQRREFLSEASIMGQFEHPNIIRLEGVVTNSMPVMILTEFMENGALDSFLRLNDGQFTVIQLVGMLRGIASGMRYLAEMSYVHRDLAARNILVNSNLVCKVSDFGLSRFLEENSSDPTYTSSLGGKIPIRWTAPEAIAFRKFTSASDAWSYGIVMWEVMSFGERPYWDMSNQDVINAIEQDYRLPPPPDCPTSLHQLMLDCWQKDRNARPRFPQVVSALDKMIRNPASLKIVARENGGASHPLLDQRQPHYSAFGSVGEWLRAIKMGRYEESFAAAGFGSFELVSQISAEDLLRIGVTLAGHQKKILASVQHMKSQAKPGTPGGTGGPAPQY
UniProt Q3B7T1, sequence (Q3B7T1 whole entry, looked up): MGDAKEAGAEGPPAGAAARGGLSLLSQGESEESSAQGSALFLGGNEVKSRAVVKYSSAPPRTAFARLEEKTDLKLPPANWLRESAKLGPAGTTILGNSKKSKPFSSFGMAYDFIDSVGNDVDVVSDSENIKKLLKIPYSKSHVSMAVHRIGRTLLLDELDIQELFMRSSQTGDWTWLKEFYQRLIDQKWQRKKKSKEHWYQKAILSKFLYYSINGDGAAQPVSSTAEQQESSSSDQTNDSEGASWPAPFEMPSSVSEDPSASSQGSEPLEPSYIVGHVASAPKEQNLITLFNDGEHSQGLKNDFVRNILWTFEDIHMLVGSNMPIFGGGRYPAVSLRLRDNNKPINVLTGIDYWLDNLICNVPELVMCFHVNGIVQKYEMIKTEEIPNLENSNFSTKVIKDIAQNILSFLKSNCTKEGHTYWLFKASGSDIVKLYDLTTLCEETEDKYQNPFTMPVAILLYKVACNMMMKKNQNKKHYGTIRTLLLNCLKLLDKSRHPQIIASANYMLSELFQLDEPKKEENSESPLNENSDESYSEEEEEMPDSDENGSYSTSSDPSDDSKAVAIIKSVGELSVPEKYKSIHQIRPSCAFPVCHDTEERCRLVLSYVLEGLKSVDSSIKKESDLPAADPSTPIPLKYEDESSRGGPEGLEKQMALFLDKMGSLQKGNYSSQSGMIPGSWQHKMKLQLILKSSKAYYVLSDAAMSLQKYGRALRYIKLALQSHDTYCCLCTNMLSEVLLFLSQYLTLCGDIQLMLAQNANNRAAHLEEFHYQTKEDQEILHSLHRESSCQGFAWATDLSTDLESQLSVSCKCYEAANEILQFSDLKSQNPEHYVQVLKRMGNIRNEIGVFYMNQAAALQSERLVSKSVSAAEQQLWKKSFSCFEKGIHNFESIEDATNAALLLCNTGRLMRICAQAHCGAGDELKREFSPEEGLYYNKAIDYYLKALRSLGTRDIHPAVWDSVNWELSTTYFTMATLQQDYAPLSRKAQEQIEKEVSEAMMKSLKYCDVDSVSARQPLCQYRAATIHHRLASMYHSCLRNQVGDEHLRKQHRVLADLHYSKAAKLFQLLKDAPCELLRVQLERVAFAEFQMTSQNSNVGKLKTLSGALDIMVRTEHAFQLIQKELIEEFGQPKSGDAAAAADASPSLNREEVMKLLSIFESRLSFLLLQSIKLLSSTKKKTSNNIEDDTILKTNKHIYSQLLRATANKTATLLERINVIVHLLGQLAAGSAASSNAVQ
UniProt Q5T6F0, sequence (Q5T6F0 whole entry, looked up): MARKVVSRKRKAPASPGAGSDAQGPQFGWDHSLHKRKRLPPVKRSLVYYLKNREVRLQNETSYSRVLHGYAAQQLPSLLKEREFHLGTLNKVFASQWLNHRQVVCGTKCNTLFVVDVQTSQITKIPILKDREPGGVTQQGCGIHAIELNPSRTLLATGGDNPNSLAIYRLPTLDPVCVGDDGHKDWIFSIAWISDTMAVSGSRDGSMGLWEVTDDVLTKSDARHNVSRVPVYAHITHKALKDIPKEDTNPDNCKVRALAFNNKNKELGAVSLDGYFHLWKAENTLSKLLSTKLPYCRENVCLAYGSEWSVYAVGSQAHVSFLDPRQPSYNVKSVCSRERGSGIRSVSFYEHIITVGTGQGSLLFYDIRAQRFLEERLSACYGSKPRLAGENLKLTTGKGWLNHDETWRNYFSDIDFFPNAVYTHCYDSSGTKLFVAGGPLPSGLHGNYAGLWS
UniProt Q6P3W2, sequence (Q6P3W2 whole entry, looked up): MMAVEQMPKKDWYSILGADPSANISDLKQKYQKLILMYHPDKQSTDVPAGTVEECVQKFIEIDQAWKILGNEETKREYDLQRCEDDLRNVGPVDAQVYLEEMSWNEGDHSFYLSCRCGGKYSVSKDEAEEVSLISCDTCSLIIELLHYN

log2 fold change, inactive:
DDB1 isoform 2 (UniProt Q16531) -0.295
EDRF1 (UniProt Q3B7T1) -0.062
CWF19L2 (UniProt Q2TBE0) 0.129
DNAJC24 (UniProt Q6P3W2) 0.023
DNAH5 (UniProt Q8TE73) -0.029
FAM135A (UniProt Q9P2D6) 0.069
ENTPD7 (UniProt Q9NQZ7) 0.024
CTSS (UniProt P25774) -0.054
DHPS (UniProt M0R1T2) 0.063
DCAF4 (UniProt Q8WV16) -0.046
ELF1 (UniProt P32519) -0.124
ERF (UniProt P50548) -0.53
ELMO1 (UniProt Q92556) -0.07
EID1 (UniProt Q9Y6B2) -0.078
DNM2 isoform 4 (UniProt P50570) -0.033
EPHB4 (UniProt P54760) -0.207
DNAH10 (UniProt Q8IVF4) 0.057
DCAF12 (UniProt Q5T6F0) -0.025

These targets were tested with NC(=O)c1cnc(N[C@@H]2CCCC[C@@H]2N)nc1Nc1cccc(-n2nccn2)c1 in the same assay as above.
In short: as §1

log2 fold change, inactive:
CWF19L2 (UniProt Q2TBE0) 0.013
EIF4G1 (UniProt Q04637) -0.14
F2RL3 (UniProt Q96RI0) 0.003
DNAL1 (UniProt Q4LDG9) 0.035
CYP24A1 (UniProt Q07973) 0.045
EIF2AK3 (UniProt Q9NZJ5) 0.056
EHBP1 (UniProt Q8NDI1) -0.092
FAM117B (UniProt Q6P1L5) -0.159
ELF1 (UniProt P32519) -0.044
DOLPP1 (UniProt Q86YN1) -0.102
ELOVL7 (UniProt A1L3X0) -0.001

Each target was assayed with NC1(c2ccc(-c3nc4ccn5c(=O)[nH]nc5c4cc3-c3ccccc3)cc2)CCC1 in the same assay as above.
In short: as §1

log2 fold change, inactive:
EDRF1 (UniProt Q3B7T1) -0.044
DDX46, A0A0C4DG89 -0.177
DNAJC24 (UniProt Q6P3W2) 0.011
FAM160A2 isoform 2 (UniProt Q8N612) 0.158
CYP24A1 (UniProt Q07973) 0.43
DNAH5 (UniProt Q8TE73) -0.077
DERPC (UniProt P0CG12) 0.008
ENTPD7 (UniProt Q9NQZ7) -0.052
DOP1A (UniProt Q5JWR5) 0.106
EIF2AK3 (UniProt Q9NZJ5) -0.211
EEF2K (UniProt O00418) -0.119
EHBP1 (UniProt Q8NDI1) 0.017
DCAF4 (UniProt Q8WV16) -0.127
ELMO1 (UniProt Q92556) -0.146
EID1 (UniProt Q9Y6B2) -0.055
DOLPP1 (UniProt Q86YN1) -0.053
DNM2 isoform 4 (UniProt P50570) -0.318
EPHB4 (UniProt P54760) -0.102
DNAH10 (UniProt Q8IVF4) -0.045
DCAF12 (UniProt Q5T6F0) -0.201
EEF1D isoform 3 (UniProt P29692) 0.2
